Test results: paper PMC13494018
A number with no mark means an inactive call. The rule behind the calls is not given here.

B1: d4r4_design_ppi_373_dldesign_0_cycle0_af2pred (protein)
chain: AARAAAQKEAVALMAEAAEKAAEKAKKTSVAAEAFRAATKAAQAAASGEKWPEGEAAVEKLKKLDPEAGKIIAEAAAKAKAIMA
B2: d4r4_design_ppi_129_dldesign_0_cycle1_af2pred (protein)
chain: MEKVTEARDVALEAAGILELAGIKVPEYRKELSEKAKEAIREVAEAGREALEKGEEEYEKLEKVAEKVYKEAKKKAEEALKKKE
B3: d4r4_design_ppi_240_dldesign_0_cycle0_af2pred (protein)
chain: MKEKQEKARAEARAEHVKEAIEKYYKEAAKGDKKEALKKTAEFAKEAAKKAKYPLTKEIALALAEEYAKKAA
B4: d4r4_design_ppi_349_dldesign_0_cycle1_af2pred (protein)
chain: SEAAKYKAQYEATKKQLKETSAKLKEEKKNLSAETYKEYANKLQEARQKSTYYKAKGDYKNALAAMQEALDIAQQALAEAQKAK
B5: d4r4_design_ppi_410_dldesign_0_cycle0_af2pred (protein)
chain: AAAAAAAQKAEMDRTVAAAERQTAILEKRLKAAGLTALADKVKAALAALKAAAEAGDYEAAKKAAAALAKAAAEAREAVAEKEVKA
B6: d4r4_design_ppi_229_dldesign_0_cycle0_af2pred (protein)
chain: EKEEKIKKAKELAEKAKELAKKLKEAGEKDLEKAKKLLKEAREAAKKAIELAKEAGDEELAKKASDEQAKAQEAYAEAKAK
B7: d4r4_design_ppi_102_dldesign_0_cycle1_af2pred (protein)
chain: EEEKVKKAAEKAIKLAKETAEKAYKAAKKVKDKEYKEKFKEITLLALEAKALARAGKALGNKELVEAAKKLAEEAKEKLEKLEKEAE
B8: d4r4_design_ppi_105_dldesign_0_cycle1_af2pred (protein)
chain: MEEIKKEVEETTKKAKEKLKELEKEAEKAGVKEAVEVAKKGKEKVEKLAKKAEKAVKEGNKNYALAKIDAIKDTTEAAEKQVKKLIKA
B9: d4r4_design_ppi_87_dldesign_0_cycle0_af2pred (protein)
chain: AEENKAEGAKEAAEDAIEAALKKAEEDPEEGLKAAEKVKERVKKRAEEVEETEYGKKVGKEIKKKAEKALKEIEKKAKAAKAAK
B10: d4r4_design_ppi_222_dldesign_0_cycle1_af2pred (protein)
chain: SLEKLKEYLENAEKERKKVLEAAKEARELAKKGEEEEAKKYLGNAVTDARLNLNEAAYDAGLDTSIGNKLAKEFGAEGEKIFK
B11: d4r4_design_ppi_303_dldesign_0_cycle0_af2pred (protein)
chain: MAERAAIMEEARENAIKAYEYAVKLKKIDPELGKEYMKKIDKLMKEAVEAAKDAEKAKKKAEEIKKLAEEIEKIAKEK
B12: d4r4_design_ppi_344_dldesign_0_cycle1_af2pred (protein)
chain: DPLTLAQEGLTEARYNAKDPEKALAILTATVAAGTAALAALAADPATAPLAAAGLATLARYGAKVGAEILANAKEKEA
B13: d4r4_design_ppi_356_dldesign_0_cycle1_af2pred (protein)
chain: DLEEKAKEGLKKMEEEGKKNPELGKKVKELLEKGKEDGLKGVVEAAKLLTKEAGEEIKPYAAAIVHYERLKK
B14: d4r4_design_ppi_157_dldesign_0_cycle1_af2pred (protein)
chain: SKEEARKRGLESAEELKELVEEGIPVEAVGAIAASDVEWLMKYPYGEYAAEALIEALEKYNPVMGEKAREAYEEAKERKAK
B15: d4r4_design_ppi_396_dldesign_0_cycle0_af2pred (protein)
chain: AEAAAFAAAKAAAAKAFAEAYEAANALLASGKYKEEAEKGKKELKELAKKLKAAKTAEEAKKVAEEAKKLAEKLKKLLEEAE
B16: d4r4_design_ppi_338_dldesign_0_cycle1_af2pred (protein)
chain: SLNEEAKKEAEKLVEKAKKALKESPEAGEKAVKEMANKYHEYLELGVDKEVVERLRKEAKELKEEVKRKKKELEEEKLA
B17: d4r4_design_ppi_213_dldesign_0_cycle1_af2pred (protein)
chain: GALEEAKKLVEEAAKLAEEGKLEEAKEKLKKAMDLAAEHEDPEVVREIAREAKKIVELAEKKKKEKEEKEKKEK
B18: d4r4_design_ppi_128_dldesign_0_cycle1_af2pred (protein)
chain: SSAEQAAKLRAELDAAAAAAAAAIAAAAGLTPAAAAAASAATIAAYKATASALIDAAFELSSDYGRSIAKAAKEKLAALEAQAAALA
B19: d4r4_design_ppi_269_dldesign_0_cycle1_af2pred (protein)
chain: DVEEAREKNLEIAKKAIEEARKVAKEAEKKPEYREKAKELRKEAEELEKLAEEGKKDPLMATLAGVQGRRLLEEARKLRKELEEE
B20: d4r4_design_ppi_349_dldesign_0_cycle0_af2pred (protein)
chain: SEKEKLLEKYKETLEELRKVRKELAKEKKNLDKETFTKIANELQDARNESAYYKQQGDYKKALEAAEKALEIAKEGLKKAKEAA
B21: d4r4_design_ppi_265_dldesign_0_cycle1_af2pred (protein)
chain: SKEEEEAKKTKEEAEKRLKKALEEAKKLGEAEVDAVKQIVEAGKKAAAAAETPKEAAEALAKAAKTAESIIKTAKEAKKR
B22: d4r4_design_ppi_225_dldesign_0_cycle1_af2pred (protein)
chain: DELREQAERAKKRFEEAEKKLKEALEKGDKKEAIKYAERLKHLAEVAEKLAEEVEAAATNPETKELAERLKELAKRAKKLAEEALKK
B23: d4r4_design_ppi_253_dldesign_0_cycle1_af2pred (protein)
chain: MEEKKEEARRIVREAREEARKAAAESPEAALKAAEKVKERRKELEEKVDFKTAESASARFEQIIEALKIAAKKLAA
B24: d4r4_design_ppi_394_dldesign_0_cycle1_af2pred (protein)
chain: MEIQKENDAEAGLERAKHAKEVAKKALENKPKLSLEEVAEILKKAAERAEKAAKTEEGKKLAKELKEEAKKVEAELKKAQ
B25: d4r4_design_ppi_128_dldesign_0_cycle0_af2pred (protein)
chain: ESEKKYKELKEELEKAYKEAKKAILEASKLKPEEAKKKMEEILEEFKKKAYELISKALEQSADYGRELAKLAQEYYKELEELAKKLL
B26: d4r4_design_ppi_373_dldesign_0_cycle1_af2pred (protein)
chain: SEKEARIKEAVALMDKAAEEAAEKAKTTELANKAFRAATTAAKAAASGEDWPKGEAAVKELKKADPEAGKIIEEAAKQAAEIIA
B27: d4r4_design_ppi_269_dldesign_0_cycle0_af2pred (protein)
chain: SVEEAKKKNLKIAEEAIKLAEEVAKELEKNEKYKEKAEEFKKKAKELKELKKKGEEDALDATLAGVYGKRLKKKAEEEKKKLEEE
B28: d4r4_design_ppi_90_dldesign_0_cycle1_af2pred (protein)
chain: MTKEEAERMIKILKERLEKIKKAGKEKGEEMQKIAKELEEALKKAEEAFKKDPEKAGAYFQEARQIAAEGEFKEK
B29: d4r4_design_ppi_251_dldesign_0_cycle1_af2pred (protein)
chain: DSDEKAKELLEEAEKYLEEGEKLMEEGKYEEAVLLYRRAQVAALSAELSATTEELKEKAKELLKKAEEKLKEAEEALKKAEEEKK
B30: d4r4_design_ppi_180_dldesign_0_cycle1_af2pred (protein)
chain: DDFEKALEELKKAGELLPEAAEIAEEAIKKATASKDLKEAAKILLEAAKKIAKIAKEAGNEEAAKAAAAAAQYARQLKAAA
B31: d4r4_design_ppi_257_dldesign_0_cycle1_af2pred (protein)
chain: AEAKAAREAEFKALVEKAEAAADAAMAKATTIEEKKAILDLFNEAARHAKRGAANPETAAADLAAAKAKLAEIEAKAKA
B32: d4r4_design_ppi_123_dldesign_0_cycle0_af2pred (protein)
chain: SEAEKKTKEAAKLAYEAAKSNPEKGREYRKKAGELIATLSPEEAKKAAAEAQDAYAEGRAEKKLEELKKREEEK
B33: d4r4_design_ppi_299_dldesign_0_cycle0_af2pred (protein)
chain: KSELAKKAADETSKALSYIRAFAKYKPEKGKEIEDLLLDEEKMEEAAELAEKAAKEAETEEEKEIAKKAAEHIRKAKEYLEKLK
B34: d4r4_design_ppi_123_dldesign_0_cycle1_af2pred (protein)
chain: AAEAAKAAAAAALAKKAAQSSPEKARAYRKEAGALIAELSPAAAAAAAAAAQDAYADGVAEKVLSELEEKKKKE
B35: d4r4_design_ppi_225_dldesign_0_cycle0_af2pred (protein)
chain: AELRERAEAAERRFEAAKARLKEALEKGDKSRAYGEAFRLKHIAEVARRLAAEVRAAATTEEQRELAERLEELAREAEALAEEALKK
B36: d4r4_design_ppi_253_dldesign_0_cycle0_af2pred (protein)
chain: MEELREEARRRMREARERAGEAAATSPEAAREAAEEVRRIAEELRKRVDWQTGARAEAQAEQIVEALERAAKAMEA
B37: d4r4_design_ppi_227_dldesign_0_cycle1_af2pred (protein)
chain: GFKTKATAESGYERMKSIYEAFAKLGPKSPIYKEGAEKMKEYAEKLKELENSTEEEIEKLSKEGIEVGKKLKAEAEAK
B38: d4r4_design_ppi_229_dldesign_0_cycle1_af2pred (protein)
chain: EKEEKKKEAKELAEEAKKLAEELAKAAEEDLEKAKELYKKAKEAAGKAIKLAKEAGDKETAKEASENNFKAHENYAEGKFK

Biological target: VTCN1, Q7Z7D3
Sequence (Q7Z7D3 whole entry): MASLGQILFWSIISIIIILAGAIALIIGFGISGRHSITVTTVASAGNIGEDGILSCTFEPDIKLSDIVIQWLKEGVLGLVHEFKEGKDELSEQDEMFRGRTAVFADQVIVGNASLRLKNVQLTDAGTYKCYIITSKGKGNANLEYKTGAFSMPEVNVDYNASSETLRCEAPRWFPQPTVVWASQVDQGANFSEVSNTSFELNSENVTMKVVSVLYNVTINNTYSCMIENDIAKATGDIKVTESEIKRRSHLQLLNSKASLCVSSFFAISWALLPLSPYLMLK

| Binder | binding in a display sort |
| --- | --- |
| B1 | not found |
| B2 | not found |
| B3 | not found |
| B4 | not found |
| B5 | not found |
| B6 | not found |
| B7 | not found |
| B8 | not found |
| B9 | not found |
| B10 | not found |
| B11 | not found |
| B12 | not found |
| B13 | not found |
| B14 | not found |
| B15 | not found |
| B16 | not found |
| B17 | not found |
| B18 | not found |
| B19 | not found |

| Binder | binding in a display sort |
| --- | --- |
| B20 | not found |
| B21 | not found |
| B22 | not found |
| B23 | not found |
| B24 | not found |
| B25 | not found |
| B26 | not found |
| B27 | not found |
| B28 | not found |
| B29 | not found |
| B30 | not found |
| B31 | not found |
| B32 | not found |
| B33 | not found |
| B34 | not found |
| B35 | not found |
| B36 | not found |
| B37 | not found |
| B38 | not found |
